Compound activity: PubChem BioAssay, National Center for Advancing Translational Sciences (NCATS)
FLuc modulator – counter-screen for miR-21 project: firefly luciferase inhibitors or activators. purified FLuc, Km substrates, luminescence inhibition. Potency, µM (top dose mostly 57.5 µM), inactives show at the top dose activity change, negative = inhibition, hits mostly inhibitors. actives 6.9% (n = 360,000);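 note: plate controls were vehicle for no effect and reference inhibitor for full effect; nearly all actives have a fitted effect of over 55% in size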
Target sequence (P08659 whole entry, looked up): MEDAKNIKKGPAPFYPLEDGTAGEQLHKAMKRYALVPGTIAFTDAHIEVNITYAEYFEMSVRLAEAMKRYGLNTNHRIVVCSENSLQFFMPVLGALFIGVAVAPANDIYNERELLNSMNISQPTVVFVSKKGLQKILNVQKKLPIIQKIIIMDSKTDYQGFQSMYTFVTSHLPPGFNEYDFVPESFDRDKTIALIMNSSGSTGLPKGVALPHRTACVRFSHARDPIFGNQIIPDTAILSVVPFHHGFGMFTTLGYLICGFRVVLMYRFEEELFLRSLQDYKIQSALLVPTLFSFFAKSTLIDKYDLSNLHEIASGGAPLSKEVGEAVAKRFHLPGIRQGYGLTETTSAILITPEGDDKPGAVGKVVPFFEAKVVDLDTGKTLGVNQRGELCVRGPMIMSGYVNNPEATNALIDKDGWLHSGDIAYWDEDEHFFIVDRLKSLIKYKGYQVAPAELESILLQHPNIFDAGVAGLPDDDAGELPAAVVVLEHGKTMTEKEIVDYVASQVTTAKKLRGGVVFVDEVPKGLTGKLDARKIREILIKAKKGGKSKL
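Purified P. pyralis luciferase, 10 nM final, with Km-level 10 uM D-luciferin and 10 uM ATP in 50 mM Tris acetate pH 7.5, 10 mM Mg acetate, 0.01% Tween-20, 0.05% BSA; 6-point qHTS titration about 60 µM downward; luminescence read.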
NPC1 promoter act – activators of NPC1 promoter. Huh7 NPC1 promoter luciferase reporter, 24 h. Potency, µM (top dose mostly 9.22 µM), for the others: at the top dose activation, usual class: activators. actives 2.4% (n = 320,000). AID 485313; note: % of control where 0% means no effect; nearly all actives have a fitted effect of over 60% in size
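Luciferase expression driven by the NPC1 promoter was measured in stably transfected Huh7 cells after a 24 h compound incubation, using a luciferase reagent and a luminescence read.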
ELG1 DNA repair – blocks ELG1-dependent DNA repair in HEK293T cells | Potency, µM (doses to about 46.1 µM), for the others: at the top dose activity change, negative = inhibition, most hits filed as inhibitors | AID 504467 | actives 2.3% (n = 330,000) | HEK293T ELG1-luciferase reporter, luminescence, 16 h; DNA damage induced by 5-fluorouridine; note: % is set by controls: 0 for no effect and ±100 for the full control effect; nearly all actives have a fitted effect of over 55% in size
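Quantitative HTS, concentration-response format. 2,000 cells/well co-treated with 5-fluorouridine and compound, 16 hr in 5% CO2 at 37 °C; ONE-Glo luminescence read after 30 min.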
Rab9 promoter act – activates the Rab9 promoter | Huh7 Rab9 promoter-luciferase reporter, luminescence, 24 h | Potency, µM (top dose mostly 9.22 µM), inactives show at the top dose activation, negative = inhibition, most hits filed as activators | actives 2.8% (n = 320,000) | AID 485297; note: % of control where 0% means no effect; nearly all actives have a fitted effect of over 60% in size
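Luminescence read-out: Huh7 cells stably expressing Rab9-luciferase, treated 24 h with compound at 37 °C, then lysed with luciferase reagent for 10 min at ambient before reading.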
SMN2 splice enh – enhancers of SMN2 splice variant expression; HEK293 SMN2-luciferase splicing reporter, luminescence, 30-36 h; Potency, µM (series often up to 46.1 µM), for the others: at the highest dose activity change, positive = activation, most hits filed as activators; AID 1458; actives 2.8% (n = 210,000); note: % of control where 0% means no effect; nearly all actives have a fitted effect of over 55% in size
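HEK293 cells carry an SMN2 minigene-luciferase reporter in which exon 7 inclusion puts luciferase in frame. Cells were seeded at 2000 cells/well, attached for 10-12 hours, then exposed to compounds for 30-36 hours at 37C before ONE-Glo luminescence.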
ELG1 genotoxic – induces genotoxicity in HEK293T cells with luciferase-tagged ELG1; actives 1.3% (n = 330,000); Potency, µM (titrated, usually from 46 µM), without a hit: at the top dose activity change, positive = activation, actives largely listed as activators; HEK293T ELG1-luciferase reporter, luminescence, 16 h; note: % of control where 0% means no effect; nearly all actives have a fitted effect of over 60% in size
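Luminescence read-out: rising ELG1-luciferase signal, reflecting elevated ELG1 protein under genetic stress, flags genotoxic compounds. Cells were treated for 16 hr at 37 °C before ONE-Glo detection.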
* hit, by the source's call; u = inconclusive; x = no result shown; [ ] = another dose, or the depositor's remark. Most compounds without a hit are left out; they make up all but 9.2% or so of the library. Calls come from the whole dose curve; as a rule, active = well fitted curve in the direction sought with a large enough effect; inconclusive = small, poorly fitted or top-dose-only effect, or another doubt; inactive = no such curve, though single readings can be large; an effect the other way counts as inactive or inconclusive. Potency is the fitted concentration of half-maximal effect.

SMILES	FLuc modulator	NPC1 promoter act	ELG1 DNA repair	Rab9 promoter act	SMN2 splice enh	ELG1 genotoxic
CCCCc1ccc(NC(=O)COCC)cc1	19µM*	12.7%	u	25.1%	21.5%	20.6µM*
COc1ccccc1C(=O)N1CCN(CCNC(=O)C(=O)Nc2ccc(Br)c(C)c2)CC1	-1.0%	1.7%	u	-2.5%	x	-12.8%
CCCC(=O)Nc1sc(C(=O)Nc2cccc(N)c2)c(C)c1C(=O)OC	13.5µM*	3.16µM*	u	0.891µM*	x	u
O=C(CN1C(=O)c2ccccc2S1(=O)=O)c1ccccc1F	10.7µM*	u	u	u	x	4.7%
CC[C@]12c3[nH]c4ccc(OC)cc4c3CCN1C(=O)C(CC(=O)NCCc1ccccn1)C[C@@H]2C(=O)N1CCN(C(=O)C2CC2)CC1 (stereo partly drawn)	x	x	u	x	x	1.0%
Cn1c(O)c(C(C#N)=C2N=c3ccccc3=N2)c2ccccc21	9.53µM*	15.1%	0.6%	6.5%	5.5%	1.3%
CCCCOc1ccc(C2=NNC(=O)CC2)cc1	u	11.8%	u	14.0%	-7.3%[1.84 µM]	u
CCOc1cc(C2Nc3cccc4cccc(c34)N2)ccc1O	13.5µM*	18.7%	-19.0%	18.3%	1.2%	-0.9%
N#Cc1cccnc1Oc1ccccc1	0.0%	1.4%	u	-1.1%	x	1.9%
COCc1ccc(C(=O)NC2CCCN(Cc3ccccc3F)C2)o1 (stereo not drawn)	1.8%	-0.9%	-8.3%	0.5%	x	6.7%
CN(Cc1ccco1)c1ccnc(-c2ccoc2)n1	x	x	x	x	-1.4%	x
Cc1csc(NC(=O)c2ccncc2)n1	u	-0.7%	u	7.8%	x	0.6%
O=C(c1scc2c1CCCC2)N1CCCCC1	1.4%	-0.3%	2.3%	-4.4%	-5.2%	1.6%
CC(C)(C)NC(=O)COc1ccc(-c2ccccc2)cc1	19µM*	u	u	23.0%	11.9%	u
COc1cc2c(cc1OC)CN(C(=O)COc1ccccc1[N+](=O)[O-])CC2	0.7%	1.6%	-15.8%	-0.4%	x	-19.3%
Cc1ccc2nc(NC(=O)c3ccc(Br)o3)sc2c1	1.35µM*	1.41µM*	u	1.12µM*	x	u
CN(CC(=O)Nc1ccccc1C(F)(F)F)C(=O)C1CCN(S(=O)(=O)c2ccc3c(c2)OCCO3)CC1	-0.6%	-6.4%	18.1%	-8.4%	x	0.1%
Cc1ccccc1-c1cc2c(nn1)-c1ccccc1C2=O	1.35µM*	3.16µM*	u	3.98µM*	u	u
O=C(CCc1nnc(Cc2cccc(C(F)(F)F)c2)o1)NCC(F)(F)F	-9.9%	-0.4%	21.4%	-3.2%	9.1%	6.4%
COC(=O)c1ccc(/C=C(\C#N)c2nc3ccccc3s2)cc1	u	5.6%	u	5.9%	-1.7%	6.9%
Cc1ccc(NC(=O)c2cc3ccccc3cc2O)cc1	1.07µM*	2µM*	u	2.82µM*	x	u
O=C(CCn1c(=O)c2cccn2c2cccnc21)NCc1cccc(Br)c1	-1.0%	x	x	x	x	x
CCOC(=O)N1CCC(NC(=O)c2ccc3c(c2)N(Cc2ccccc2)CCS3)CC1	0.1%	2.9%	14.6µM*	2.0%	-53.5%	-21.9%
COC(=O)c1ccccc1N/C=C/C(=O)c1ccc(Br)cc1	16.9µM*	24.8%	u	u	11.2µM*	17.8%
CC(=O)c1cccc(OCc2cc(C(=O)N(C)CCC3CCOCC3)no2)c1	16.9µM*	26.1%	u	u	x	15.3%
SMILES	FLuc modulator	NPC1 promoter act	ELG1 DNA repair	Rab9 promoter act	SMN2 splice enh	ELG1 genotoxic
CCOc1ccc(CCNC(=O)c2cn(CC)c3ccc(S(=O)(=O)N4CCCCCC4)cc3c2=O)cc1OCC	-8.6%	x	x	x	11.9%	x
COc1ccc(NC(=O)CN(C)C(=O)c2cc(-c3ccco3)nc3ccccc23)cc1	16.9µM*	-3.1%	18.3µM*	-1.1%	x	-9.3%
CCOC(=O)c1ccc(Nc2ncnc3c2cnn3-c2cccc(Cl)c2)cc1	-14.2%	x	x	x	x	x
COC(=O)c1ccc(C=O)cc1	x	x	x	x	-14.4%	x
O=C(CN1C(=O)c2cccc([N+](=O)[O-])c2C1=O)OCC(=O)N1CCCCC1	8.49µM*	8.2%	u	21.2%	x	-2.7%
COc1ccccc1NC(=O)CSc1nc2c(oc3ccccc32)c(=O)n1-c1ccc(C)cc1	-8.8%	x	x	x	-8.0%	x
CC(C)(C)c1ccc(/C=C/C(=O)Nc2ccc3c(c2)OCCO3)cc1	x	-27.8%[46.1 µM]	x	-33.0%[46.1 µM]	-86.3%	x
CCOC(=O)c1sc(=NC(=O)c2ccc(F)cc2)n(C)c1C	0.675µM*	3.7%	u	22.9%	x	u
CCOC(=O)C(C(=O)c1ccccc1)[C@H](CCc1ccccc1)NC(=O)OC (stereo partly drawn)	x	x	x	x	-1.2%	x
CC(=O)Nc1ccccc1C(=O)C(=O)Nc1cccc(C(=O)NC2CC2)c1	-11.0%	u	u	2.82µM*	0.3%[1.84 µM]	12.6%
CCN(CC)S(=O)(=O)c1cccc(-c2nnc(SCc3nnc(-c4cccs4)o3)n2N)c1	-5.5%	9.3%	20.6µM*	3.7%	-15.9%	-14.6%
CCOc1cccc(/C=N/N2C(C)CCCC2C)c1O (stereo not drawn)	16.9µM*	-0.6%	21.8%	3.6%	x	6.5%
Cc1ccc(C2=NC(=O)/C(=C/c3cc(O)c(O)c(Br)c3)S2)cc1	8.49µM*	-7.5%	-12.2%	-11.0%	-10.3%	-9.2%
CCN(c1cc(C)cc(C)c1)S(=O)(=O)c1nnc(NC(=O)C2CCCCC2)s1	-0.5%	x	x	x	x	x
Cc1nc2ccc(C(=O)Nc3ccccc3Cl)cc2s1	16.9µM*	2.51µM*	u	1.12µM*	x	u
Cc1oc2ccc(O)c(CN3CCN(Cc4ccccc4)CC3)c2c1C(=O)Nc1cccc(Cl)c1C	-1.7%	x	x	x	-7.3%	x
O=C(O/N=C1/CCCc2occc21)c1ccc(Cl)cc1Cl	5.36µM*	-3.3%	-3.8%	-3.8%	x	3.4%
COc1ccc(S(=O)(=O)Nc2cccc(S(=O)(=O)N3CCCCC3)c2)cc1	x	x	-3.5%	x	x	2.5%
Cc1noc(C)c1C(=O)N1CCC[C@@]2(CCN(C(=O)Nc3cccc(C#N)c3)C2)C1	x	x	x	x	-8.0%	x
